From PubChem BioAssay
Active and inactive are the calls of the source. Unless noted, how the calls were made is not given here.

Legend:
[1] = resazurin metabolic signal in HepG2 cells – cell-based, resazurin fluorescence, 24 h, PK04 Diversity Set, profiling panel (AID 1172); conditions: HepG2 viability, higher = more signal
[2] = budding yeast growth changes without added modifier – OD600, strain BY4716, 24 h, basal condition, primary screen (AID 1173); conditions: S. cerevisiae BY4716 growth, OD600, 24 h; higher = more signal, called active from +8 up or from −8 down
[3] = viability profiling in MM1S myeloma cells – cell-based, resazurin fluorescence, basal, 24 h, PK04 Diversity Set, profiling panel (AID 1174); conditions: higher = more signal, called active from +8 up or from −8 down;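 further: MM1S multiple myeloma cell line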
[4] = biological target: Dihydroorotate dehydrogenase (quinone), mitochondrial (Plasmodium falciparum (isolate 3D7)) (UniProt Q08210); test: inhibition of P. falciparum DHODH – biochemical, C-terminal His tag, absorbance 600 nm, primary screen (AID 1175); conditions: PfDHODH enzyme, DCIP absorbance 600 nm; higher = more signal, called active from +8 up or from −8 down;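 further: recombinant parasite enzyme with a five histidine tag at its C terminus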
[5] = inhibition of PAO1 biofilm formation – strain PAO1, LB-PBS medium, absorbance 600 nm, primary screen (AID 1176); conditions: P. aeruginosa PAO1 growth/biofilm, A600, 12 h; higher = more signal
[6] = growth modulation of vineyard yeast isolate – strain RM11-1a, OD600, basal, 24 h, primary screen (AID 1177);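 further: cultures grown under basal conditions with no added stressor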; conditions: S. cerevisiae RM11-1a growth, OD600, 24 h; higher = more signal, called active from +8 up or from −8 down
[7] = growth of efflux-deficient E. coli DRC39 – strain DRC39, OD650, 24 h, E. coli filamentation inducers, primary screen (AID 1178);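 further: growth measured as culture turbidity by optical density at 650 nm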; conditions: E. coli DRC39 acrAB, higher = more signal, called active from +8 up or from −8 down
[8] = growth of efflux-deficient E. coli DRC39 – strain DRC39, OD650, 48 h, E. coli filamentation inducers, primary screen (AID 1179);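 further: screen aims at cell division blockers that make cells filament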; conditions: E. coli DRC39 delta-acrAB growth, higher = more signal, called active from +8 up or from −8 down
[9] = viability profiling in RPMI8226 myeloma cells – cell-based, resazurin fluorescence, basal, 24 h, PK04 Diversity Set, profiling panel (AID 1180); conditions: higher = more signal;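 further: RPMI8826 multiple myeloma cell line at 5000 cells per well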
[10] = biological target: E3 ubiquitin-protein ligase XIAP (Homo sapiens) (UniProt P98170); test: small molecules binding XIAP protein – biophysical, small-molecule microarray, fluorescence 635 nm, primary screen (AID 1181); conditions: higher = more signal;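 further: score merges 667 nm emission and signal to noise over triplicate slides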
[11] = test system: XIP peptide (Xip251-270) binding; test: XIP fragment 251-270 binding compounds – biochemical, small-molecule microarray, fluorescence 635/667 nm, 0.1 µg/mL protein, primary screen (AID 1182); conditions: fluorescent protein binding, 635 nm, higher = more signal, called active from +8 up or from −8 down
[12] = test system: XIP peptide (Xip251-270); test: compounds binding XIP fragment 251-270 – biochemical, small-molecule microarray, fluorescence 635/667 nm, 0.5 µg/mL protein, primary screen (AID 1183); conditions: fluorescence 635 nm, higher = more signal
[13] = blood-stage malaria parasite viability loss – strain 3D7, DAPI fluorescence, 100 nL, primary screen (AID 1184);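 further: parasites grown inside human red blood cells in medium with human serum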; conditions: P. falciparum 3D7 growth, 3 d, higher = more signal
[14] = biological target: Homeobox protein Hox-A13 (Mus musculus) (UniProt Q62424); test: disruptors of Hoxa13 oligonucleotide interaction – biochemical, fluorescence polarization, labeled oligonucleotide, primary screen (AID 1185); conditions: Hoxa13:DNA binding, 15 min, higher = more signal, called active from +8 up or from −8 down
[15] = blockers of DNA damage checkpoint Chk1 activation – imaging, HeLa, hydroxyurea, phospho-Chk1 antibody, percent positive cells, primary screen (AID 1186); conditions: hydroxyurea-induced phospho-Chk1 immunofluorescence imaging, higher = more signal
[16] = blockers of DNA damage checkpoint Chk1 activation – imaging, HeLa, hydroxyurea, phospho-Chk1 nuclear intensity, primary screen (AID 1187); conditions: hydroxyurea-induced phospho-Chk1 immunofluorescence imaging, higher = more signal

Chain of Homeobox protein Hox-A13 (Mus musculus) (Q62424 whole entry, looked up): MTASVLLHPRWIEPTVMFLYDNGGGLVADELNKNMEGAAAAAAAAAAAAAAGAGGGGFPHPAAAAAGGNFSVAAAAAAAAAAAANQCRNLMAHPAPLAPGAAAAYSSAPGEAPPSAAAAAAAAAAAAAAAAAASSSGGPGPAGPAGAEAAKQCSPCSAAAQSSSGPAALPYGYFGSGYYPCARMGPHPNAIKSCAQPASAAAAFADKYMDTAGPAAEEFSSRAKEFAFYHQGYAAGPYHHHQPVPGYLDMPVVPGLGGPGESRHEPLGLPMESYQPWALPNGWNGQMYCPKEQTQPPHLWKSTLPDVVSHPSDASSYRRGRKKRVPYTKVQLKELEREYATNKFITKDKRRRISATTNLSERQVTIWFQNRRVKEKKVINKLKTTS
Chain of Dihydroorotate dehydrogenase (quinone), mitochondrial (Plasmodium falciparum (isolate 3D7)) (Q08210 whole entry, looked up): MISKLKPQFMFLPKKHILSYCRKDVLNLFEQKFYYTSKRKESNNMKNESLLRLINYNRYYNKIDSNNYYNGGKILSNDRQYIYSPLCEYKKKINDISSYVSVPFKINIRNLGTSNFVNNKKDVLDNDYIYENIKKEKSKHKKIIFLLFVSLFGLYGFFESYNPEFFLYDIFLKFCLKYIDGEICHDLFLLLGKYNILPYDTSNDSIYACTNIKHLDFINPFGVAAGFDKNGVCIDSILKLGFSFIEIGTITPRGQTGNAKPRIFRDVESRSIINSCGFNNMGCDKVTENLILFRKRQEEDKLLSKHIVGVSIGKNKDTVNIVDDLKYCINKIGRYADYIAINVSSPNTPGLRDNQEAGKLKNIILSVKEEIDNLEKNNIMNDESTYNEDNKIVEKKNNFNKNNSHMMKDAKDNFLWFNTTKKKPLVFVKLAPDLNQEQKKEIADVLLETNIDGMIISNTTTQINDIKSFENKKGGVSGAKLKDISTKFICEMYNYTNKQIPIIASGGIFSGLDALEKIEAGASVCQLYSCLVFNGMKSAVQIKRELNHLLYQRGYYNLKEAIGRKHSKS
Chain of E3 ubiquitin-protein ligase XIAP (Homo sapiens) (P98170 whole entry, looked up, the tested form may be a part): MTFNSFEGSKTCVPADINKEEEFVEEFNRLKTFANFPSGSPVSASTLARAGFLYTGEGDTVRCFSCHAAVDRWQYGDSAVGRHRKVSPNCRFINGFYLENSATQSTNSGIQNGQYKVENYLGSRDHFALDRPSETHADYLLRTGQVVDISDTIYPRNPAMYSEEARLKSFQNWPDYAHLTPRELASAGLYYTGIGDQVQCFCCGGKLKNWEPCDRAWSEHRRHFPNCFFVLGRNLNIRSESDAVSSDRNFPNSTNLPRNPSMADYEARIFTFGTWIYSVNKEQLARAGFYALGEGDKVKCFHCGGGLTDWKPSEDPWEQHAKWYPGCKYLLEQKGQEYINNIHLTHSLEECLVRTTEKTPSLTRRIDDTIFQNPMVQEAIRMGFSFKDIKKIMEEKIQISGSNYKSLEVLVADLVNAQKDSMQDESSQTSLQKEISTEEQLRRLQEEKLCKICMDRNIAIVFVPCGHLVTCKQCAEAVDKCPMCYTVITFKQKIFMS

Structure (SMILES) | z-score [1] | z-score [2] | z-score [3] | composite z-score [4] | z-score [5] | z-score [6] | z-score [7] | z-score [8] | z-score [9] | composite z-score [10] | composite z-score [11] | composite z-score [12] | z-score [13] | z-score [14] | z-score [15] | z-score [16]
Cc1ccc(C2C3C(=O)CC4C(=O)N(c5ccccc5)C(=O)C4C3CN2S(=O)(=O)c2ccc(C)cc2)cc1 (stereo not given) | -0.419 | 1.05 (inactive) | -0.936 (inactive) | -0.274 (inactive) | 0.201 (inactive) | 1.24 (inactive) | -0.478 (inactive) | 0.384 (inactive) | -0.82 | -0.173 | 0.053 (inactive) | 0.785 | 0.395 | -3.61 (inactive) | 0.951 (inactive) | 1 (inactive)
CC(C)[Si](C#C[Si](C(C)C)(C(C)C)C(C)C)(O[C@H](C)c1cn(Cc2ccccc2)nn1)C(C)C | 0.0403 | 0.745 (inactive) | 1.74 (inactive) | -0.348 (inactive) | 0.419 (inactive) | -0.0006 (inactive) | -0.118 (inactive) | 0.164 (inactive) | 0.776 | 0.013 | -0.0845 (inactive) | 0.0972 | 1.59 | -0.236 (inactive) | -0.175 (inactive) | -0.288 (inactive)
COC(=O)[C@@]1(Cc2ccccc2)[C@H]2c3cc(C(=O)N(C)C)n(CCc4c[nH]c5ccc(O)cc45)c3C[C@H]2CN1C(=O)c1ccccc1 | 0.236 | 0.412 (inactive) | -1.18 (inactive) | -0.568 (inactive) | 1.07 (inactive) | -0.438 (inactive) | 0.117 (inactive) | 0.29 (inactive) | -1.27 | -0.0261 | 1.44 (inactive) | 0.818 | -1.59 | -5.16 (inactive) | -0.996 (inactive) | -0.844 (inactive)
O=C1NC(=O)C2C1C=CC(C(O)c1ccc(-c3ccccc3)s1)N2Nc1ccc(Cl)cc1Cl (stereo not given) | -3.58 | -1.99 (inactive) | -1.69 (inactive) | 0.0414 (inactive) | 2.64 (inactive) | 0.856 (inactive) | 0.457 (inactive) | -1.2 (inactive) | -1.75 | 0.849 | -0.142 (inactive) | 0.701 | -0.0328 | -3.64 (inactive) | 0.197 (inactive) | 0.136 (inactive)
C=CCOC(=O)[C@H]1[C@@H]2C(=O)O[C@@H](c3ccccc3)[C@@H](c3ccccc3)N2[C@@H](c2ccc(OCCOC(=O)[C@H]3C[C@H]4C(=O)N[C@@H](CCCCN(C)C)C(=O)N4[C@H]3c3cccc(OCCO)c3)cc2)[C@]12C(=O)Nc1ccc(I)cc12 | -0.0574 | 0.626 (inactive) | -0.865 (inactive) | 1.71 (inactive) | 0.808 (inactive) | 1.75 (inactive) | -0.548 (inactive) | -1.02 (inactive) | -0.316 | 0.194 | 0.718 (inactive) | 0.634 | -0.355 | 5.48 (inactive) | -0.187 (inactive) | 0.0593 (inactive)
